Measured values taken from publication PMC4336329 (PLoS ONE, 2015).
About 2,200 (0.71%) of roughly 310,000 compounds showed an effect of 50% or more. Effects have a minus sign here. The entries come from a sample that favours strong results as a whole.

Molecular target: human ether-à-go-go-related gene (hERG) potassium channel (human, UniProt Q12809)
Assay: primary screen, population patch clamp on CHO cells stably expressing hERG; higher = less effect of the substance

human ether-à-go-go-related gene (hERG) potassium channel, sequence (Q12809 whole entry, looked up): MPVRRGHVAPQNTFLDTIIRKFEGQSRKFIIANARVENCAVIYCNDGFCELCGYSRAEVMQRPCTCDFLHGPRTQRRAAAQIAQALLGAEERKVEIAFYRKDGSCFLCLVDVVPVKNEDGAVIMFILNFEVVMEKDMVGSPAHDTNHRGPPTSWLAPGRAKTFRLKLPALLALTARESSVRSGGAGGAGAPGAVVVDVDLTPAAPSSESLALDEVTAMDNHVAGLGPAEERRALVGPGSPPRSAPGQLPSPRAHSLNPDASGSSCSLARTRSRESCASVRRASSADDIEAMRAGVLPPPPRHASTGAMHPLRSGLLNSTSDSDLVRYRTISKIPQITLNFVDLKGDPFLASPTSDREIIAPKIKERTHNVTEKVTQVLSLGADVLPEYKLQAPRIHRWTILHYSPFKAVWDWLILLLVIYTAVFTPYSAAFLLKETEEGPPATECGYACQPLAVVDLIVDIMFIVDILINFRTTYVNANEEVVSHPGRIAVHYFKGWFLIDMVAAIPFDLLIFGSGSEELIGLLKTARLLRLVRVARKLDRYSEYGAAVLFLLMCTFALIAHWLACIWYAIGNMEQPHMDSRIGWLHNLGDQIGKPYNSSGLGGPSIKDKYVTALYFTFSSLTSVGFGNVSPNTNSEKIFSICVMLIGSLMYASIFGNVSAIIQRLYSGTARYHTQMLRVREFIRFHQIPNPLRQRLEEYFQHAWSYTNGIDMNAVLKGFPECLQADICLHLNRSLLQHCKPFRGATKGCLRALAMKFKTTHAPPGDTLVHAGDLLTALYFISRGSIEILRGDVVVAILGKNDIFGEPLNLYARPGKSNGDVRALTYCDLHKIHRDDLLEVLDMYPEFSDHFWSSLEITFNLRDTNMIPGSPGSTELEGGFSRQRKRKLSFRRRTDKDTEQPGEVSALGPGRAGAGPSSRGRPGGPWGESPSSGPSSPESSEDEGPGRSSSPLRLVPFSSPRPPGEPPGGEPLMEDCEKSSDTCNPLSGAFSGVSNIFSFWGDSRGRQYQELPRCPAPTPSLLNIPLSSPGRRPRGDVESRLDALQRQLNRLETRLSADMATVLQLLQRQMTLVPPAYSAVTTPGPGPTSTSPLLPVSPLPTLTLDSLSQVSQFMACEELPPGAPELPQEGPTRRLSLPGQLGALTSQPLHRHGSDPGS

Row | Compound | hERG current change (%, negative = inhibition) at 1uM [%]
1 | CCNc1nnc(-c2ccc(C)cc2)o1 | 9.37
2 | CCOC(=O)C1(CCc2ccccc2)CCN(Cc2ccc(OC)cc2)CC1 | -86.9
3 | O=c1c2[nH]c3ccc(F)cc3c2ncn1CC1CCCO1 (centres unmarked) | 4.81
4 | O=C(CN1CCC(O)(c2ccc(F)cc2)CC1)NCc1ccc(F)cc1 | -0.396
5 | Cc1cccc(NC(=O)c2cc([N+](=O)[O-])ccc2N2CCN(C)CC2)c1 | -41.2
6 | Cc1ccc2nc(SCC(=O)N/N=C/c3ccco3)cc(C)c2c1 | 9.47
7 | CCOc1ccc(-n2c(-c3ccc(Br)cc3)c[n+]3c2CCCCC3)cc1.[Br-] | -46.5
8 | CS(=O)(=O)N(CC(=O)N1CCCCCC1)c1cccc([N+](=O)[O-])c1 | 2.29
9 | Cc1cccc(OCC(=O)Nc2ccc3c(c2)nc(CCN2CCN(c4ccccn4)CC2)n3C)c1 | -67
10 | O=C(Nc1cccc(Cl)c1)c1cncn1-c1ccc(F)cc1 | -52.8
11 | COc1ccc(NC(=S)N2CCN(c3ccc([N+](=O)[O-])cc3)CC2)cc1OC | -82.2
12 | CCOC(=O)C1(CCc2ccccc2)CCN(Cc2cccc3cnccc23)CC1 | -4.67
13 | CCOC(=O)C1CCCN(Cc2nc(N)nc(Nc3ccccc3)n2)C1 (centres unmarked) | -18.6
14 | COc1cccc(C(=O)CN2CCN(S(=O)(=O)c3cccc([N+](=O)[O-])c3)CC2)c1 | 6.87
15 | c1ccc(Cc2noc(CN3CCN(C4CCc5ccccc5C4)CC3)n2)cc1 (centres unmarked) | -76.1
16 | CCOC(=O)c1cnc(N)nc1C(F)(F)F | -2.92
17 | CCN(CC)C(=O)c1ccc(NC(=O)c2ccc(-n3cncn3)c([N+](=O)[O-])c2)cc1 | 4.18
18 | O=C(c1ccco1)N1CCN(C(=O)C2CC(c3ccc(Cl)cc3)=NO2)CC1 (centres unmarked) | -66.5
19 | CC(C)(C)C1CCC(OC(=O)CN2CCCCC2)CC1 (centres unmarked) | 2.3
20 | Cl.O=C(Nc1ccc(Br)cn1)c1ccc(Br)s1 | 13.3
21 | COc1ccc(CN2CCCC(C(=O)c3cccc(OC(C)C)c3)C2)cc1Cn1cccn1 (centres unmarked) | -3.41
22 | COc1cc(CN(C)CC2CCCN(CCc3cccc(C(F)(F)F)c3)C2)ccc1O (centres unmarked) | 2.96

Row | Compound | hERG current change (%, negative = inhibition) at 1uM [%]
23 | Cc1cc(N2CCN(c3ccccn3)CC2)n2cc(-c3ccccc3)nc2n1 | -65.4
24 | CCOC(=O)c1cc(S(=O)(=O)N2CCN(Cc3ccccc3)CC2)cn1C | 7.46
25 | O=[N+]([O-])c1cccc(Cl)c1CSc1ccccn1 | 11
26 | CCOC(=O)C(Cc1c(F)cccc1F)(NC(C)=O)C(=O)OCC | 8.71
27 | Cl.c1ccc2c(c1)nc1n2CCN1CCN1CCCC1 | 18.3
28 | COc1ccc(C(C)=O)cc1COC(=O)c1cnc(C)cn1 | 17.6
29 | NS(=O)(=O)c1ccc(NCCCn2ccnc2)c([N+](=O)[O-])c1 | 12
30 | NC(=O)Cn1cnc2nc3n(c2c1=O)CCC3 | -2.24
31 | NS(=O)(=O)c1ccc(CCNC(=O)CN2CCN(Cc3cccc4ccccc34)CC2)cc1 | 8.33
32 | CC(C)(O)C#Cc1ccc(C(=O)NCc2ccccc2)s1 | -2.9
33 | Cc1ccc(S(=O)(=O)Nc2nc(C)c(C(=O)N/N=C/c3ccccc3)s2)cc1 | 11
34 | O=C(N/C(=C/c1cccs1)C(=O)N1CCOCC1)c1cccs1 | 8.07
35 | CCN(CC)C(=O)CSc1nc2c(sc(=S)n2Cc2ccco2)c(=O)n1-c1ccccc1 | 5.26
36 | Cn1cc([C@@H]2C[C@H]3CN(C4CCCC4)C(=O)[C@]34CCCN24)c(-c2ccccc2)n1 | -0.828
37 | N=c1c2c(-c3ccccc3)c(-c3ccccc3)n(Cc3ccco3)c2ncn1Cc1ccco1 | -26.8
38 | C=CCn1c(SCC(=O)N(CC)C2CCS(=O)(=O)C2)nc2sc3c(c2c1=O)CCC3 (centres unmarked) | -37.5
39 | O=C(Cc1c(F)cccc1Cl)OCN1C(=O)c2ccccc2C1=O | 17.4
40 | CCOC(=O)c1cnc2ccccc2c1NCCc1ccc(OC)c(OC)c1 | -72
41 | Cc1cc(C)cc(NC(=S)NC2CC3CCCC(C2)N3C2CCCC2)c1 (centres unmarked) | -52.3
42 | O=C1c2ccccc2C(=O)N1OCc1ccc(Cl)cc1 | 8.72
43 | COc1cc(C(=O)N2CCN(C/C=C/c3ccccc3)CC2)cc(OC)c1C | 6.9
44 | CCNC(=O)Nc1nc2ccccc2s1 | 8.72

Row | Compound | hERG current change (%, negative = inhibition) at 1uM [%]
45 | O=C(COC(=O)Cc1cccc(C(F)(F)F)c1)NC1CC1 | 10.7
46 | COc1ccc(CN(C)CC(O)COC(c2ccc(OC)cc2)c2ccc(OC)cc2)cc1 (centres unmarked) | -80.8
47 | CC(C(=O)N1CCc2ccccc21)N1CCN(Cc2ccc(Cl)cc2)CC1 (centres unmarked) | -30.9
48 | CCOc1cc2[nH]c(=S)n(Cc3ccc(C)o3)c(=O)c2cc1OCC | -3.56
49 | CCCn1c(N)c(C(=O)CSc2nnc3n2CCCCC3)c(=O)[nH]c1=O | 4.02
50 | Cc1ccc(C)c2[nH]c(=O)c(CN(CCN3CCCC3)C(=O)Nc3ccc(F)cc3)cc12 | -76.6
51 | CSc1ccc(/C=C(/NC(=O)c2ccccc2)C(=O)N2CCN(C)CC2)cc1 | -48.7
52 | O=C(CN(C1CCCCC1)S(=O)(=O)c1ccccc1)NCc1cccnc1 | 5.52
53 | CCn1c(=NC(=O)CSCC(=O)Nc2nccs2)sc2ccccc21 | 2.45
54 | CC1C(=O)C(C)C(c2ccc([N+](=O)[O-])cc2)NC1c1ccc([N+](=O)[O-])cc1 (centres unmarked) | -4.32
55 | Cc1cccn2c(=O)c3cc(C(N)=S)c(=N)n(CCCOC(C)C)c3nc12 | -77.8
56 | CSc1nc2ccccc2cc1/C=C(\C#N)c1ccccc1 | 9.25
57 | CCCc1cc(C(=O)NCCc2ccccc2)no1 | -4.85
58 | CC1(C(=O)N2CCN(c3ccc([N+](=O)[O-])cc3)CC2)CC1(Cl)Cl (centres unmarked) | -64.3
59 | COCCOC(=O)c1c(NC(=O)CNc2ccc(C)c(F)c2)sc(C(N)=O)c1C | 11
60 | CC1(C)C2CC=C(/C=N/NC(=O)C(N)=O)C1C2 (centres unmarked) | 10.3
61 | COc1cc(O)c(C(CCN2CCCC(C)C2)c2ccc3c(c2)OCO3)c(OC)c1 (centres unmarked) | -84.1
62 | CCOC(=O)CSc1nnc(CSc2nc3ccccc3s2)n1C | 6.96
63 | COc1ccc(Cl)cc1N/C(N)=N/c1nc(C)cc(C)n1 | -79.1
64 | O=S(=O)(c1ccc(NC(=S)NCCc2ccccc2)cc1)N1CCOCC1 | 3.71
65 | Cc1cc(F)ccc1S(=O)(=O)Nc1ccc(O)c(Sc2ncn[nH]2)c1 | 20.6
